Holding throughout (design): species or system human, MV4-11 + K-562 + COLO205 + SK-N-BE2 + OVCAR-8
One assay concerns ACVR1B. The following applies: read-out: apparent Kd, n = 1.
The subject of a further assay is ACVR1. The following applies: read-out: apparent Kd, n = 1.
For the next assay, the system named is TGFBR1. As to conditions: read-out: apparent Kd, n = 1.
A further assay relates to ACAD11. As to conditions: read-out: apparent Kd; compound concentrations: 100 nM and 1000 nM (sheet 'Samples'), CATDS: 8.0770900756938508E-3; n = 1.
The subject of the next assay is AURKB. The following applies: read-out: apparent Kd, compound concentrations: 100 nM and 1000 nM (sheet 'Samples'), n = 1.
The test system of the next assay is CSK. As to conditions: read-out: apparent Kd, n = 1.
For another assay, the system named is EPHA1. As to conditions: read-out: apparent Kd, n = 1.
The subject of the next assay is FLT3. As to conditions: read-out: apparent Kd, n = 1.
For another assay, the system named is GSK3A. The following applies: read-out: apparent Kd; compound concentrations: 100 nM and 1000 nM (sheet 'Samples'), CATDS: 2.0180819092640301E-2; n = 1.
In another assay the test system is GSK3B. The following applies: read-out: apparent Kd; compound concentrations: 100 nM and 1000 nM (sheet 'Samples'), CATDS: 1.6634751009670601E-2; n = 1.
A further assay relates to LYN. As to conditions: read-out: apparent Kd, n = 1.
The next assay relates to SIK2. The following applies: read-out: apparent Kd, n = 1.
The test system of a further assay is SRC. As to conditions: read-out: apparent Kd, compound concentrations: 100 nM and 1000 nM (sheet 'Samples'), n = 1.
A further assay has as its system TNK1. As to conditions: read-out: apparent Kd, n = 1.
For another assay, the system named is DYRK1A. As to conditions: read-out: apparent Kd, compound concentrations: 100 nM and 1000 nM (sheet 'Samples'), n = 1.
The next assay has as its system AKT2. As to conditions: read-out: apparent Kd, compound concentrations: 100 nM and 1000 nM (sheet 'Samples'), n = 1.
The next assay concerns EGFR. As to conditions: read-out: apparent Kd, compound concentrations: 100 nM and 1000 nM (sheet 'Samples'), n = 1.
The subject of a further assay is ZAK. The following applies: read-out: apparent Kd; compound concentrations: 100 nM and 1000 nM (sheet 'Samples'), CATDS: 2.00291787525065E-2; n = 1.
Another assay deals with DDR1. As to conditions: read-out: apparent Kd; compound concentrations:100 nM and 1000 nM (sheet 'Samples'); n = 1.
The next assay has as its system MAPK14. The following applies: read-out: apparent Kd; compound concentrations:100 nM and 1000 nM (sheet 'Samples'); n = 1.
[1] abbreviates: compound concentrations:100 nM and 1000 nM (sheet 'Samples').

SMILES strings stand for the structures. Like-named read-outs stand apart in the source and are kept apart here.

As for `NC(=O)c1cccc(Nc2nccc(Nc3cccc4[nH]ncc34)n2)c1` [GW782612X], the potency estimated from few doses with ACVR1B (compound concentrations: 100 nM and 1000 nM (sheet 'Samples'), CATDS: 5.6390113546044701E-2) was 401 nM; in the assay on ACVR1 (compound concentrations: 100 nM and 1000 nM (sheet 'Samples'), CATDS: 0.10376431199902), 122 nM; in the assay with TGFBR1 (compound concentrations: 100 nM and 1000 nM (sheet 'Samples'), CATDS: 5.60805138513292E-2) it was 406 nM.
Regarding `O=C1N=C(NCc2cccs2)SC1Cc1ccc2ncccc2c1` (stereo not drawn) [RO4629078-000], the potency estimated from few doses in the assay on ACAD11 was 1250 nM; in the assay with ACVR1 (compound concentrations: 100 nM and 1000 nM (sheet 'Samples'), CATDS: 8.2545547739811299E-3), 1160 nM; in the assay on AURKB (CATDS: 8.1625100314479202E-3) it was 1200 nM; in the assay with CSK (compound concentrations: 100 nM and 1000 nM (sheet 'Samples'), CATDS: 1.22881462523177E-2), 419 nM; in the assay on EPHA1 (compound concentrations: 100 nM and 1000 nM (sheet 'Samples'), CATDS: 1.25959830755684E-2), 398 nM; in the assay on FLT3 (compound concentrations: 100 nM and 1000 nM (sheet 'Samples'), CATDS: 7.9273479759833908E-3) it was 1330 nM. Further, the potency estimated from few doses with GSK3A is 174 nM; in the assay with GSK3B, 238 nM; in the assay on LYN (compound concentrations: 100 nM and 1000 nM (sheet 'Samples'), CATDS: 9.9981449743306808E-3), 670 nM; in the assay on SIK2 (compound concentrations: 100 nM and 1000 nM (sheet 'Samples'), CATDS: 1.2411552216362301E-2), 411 nM; with SRC (CATDS: 1.3307336951607501E-2) it was 357 nM; with TNK1 (compound concentrations: 100 nM and 1000 nM (sheet 'Samples'), CATDS: 2.1497624040677302E-2) it was 158 nM.
As for `COc1ccccc1CCNC1=NC(=O)/C(=C/c2ccc3ncccc3c2)S1` [RO4503316-000], the potency estimated from few doses in the assay with DYRK1A (CATDS: 0.20132255504791199) is 128 nM.
Regarding `O=C1N=C(NCCc2ccccn2)S/C1=C\c1ccc2ncccc2c1` [RO4508346-000], the potency estimated from few doses in the assay with DYRK1A (CATDS: 0.223400824962835) is 127 nM.
Turning to `NC1=NC(=O)/C(=C/c2ccc3ncccc3c2)S1` [RO4569139-000], the potency estimated from few doses in the assay with DYRK1A (CATDS: 0.43183776325706602) is 39.3 nM.
`Cl.Cl.Cl.c1ccc(Oc2ccc(Nc3ccnc4cc(-c5ccc(CN6CCNCC6)o5)ccc34)cc2)nc1.c1ccc(Oc2ccc(Nc3ccnc4cc(-c5ccc(CN6CCNCC6)o5)ccc34)cc2)nc1` [GW567142A]: the potency estimated from few doses with AKT2 (CATDS: 1.7589072796327002E-2) was 1790 nM; with AURKB (CATDS: 2.12373497583834E-2), 952 nM; in the assay on EGFR (CATDS: 4.6801095990659902E-2), 143 nM; with EPHA1 (compound concentrations: 100 nM and 1000 nM (sheet 'Samples'), CATDS: 3.01720788002969E-2), 372 nM; in the assay on FLT3 (compound concentrations: 100 nM and 1000 nM (sheet 'Samples'), CATDS: 3.3367464965841198E-2), 294 nM; with LYN (compound concentrations: 100 nM and 1000 nM (sheet 'Samples'), CATDS: 2.5031582152460801E-2) it was 598 nM. In addition, the values for the potency estimated from few doses with SRC (CATDS: 6.9151530133692504E-2) and in the assay with ZAK were 70.8 nM and 1140 nM, respectively.
`O=C1N=C(NCCc2cccc(Cl)c2)S/C1=C\c1ccc2ncccc2c1` [RO4509201-000]: the potency estimated from few doses with DYRK1A (CATDS: 6.6454923664205107E-2) is 945 nM; in the assay on FLT3 (compound concentrations: 100 nM and 1000 nM (sheet 'Samples'), CATDS: 6.3899678732730503E-2) it was 1060 nM.
For the compound `CS(=O)(=O)CCNCc1ccc(-c2ccc3ncnc(Nc4ccc(OCc5cccc(F)c5)c(C(F)(F)F)c4)c3c2)o1` [GW576484X], the potency estimated from few doses in the assay with AKT2 (CATDS: 4.5987801057845099E-2) is 2420 nM; with EGFR (CATDS: 4.6980711652152798E-2) it was 2290 nM.
`CCN(CC)CCOc1ccc(Nc2ncc3cc(-c4c(Cl)cccc4Cl)c(=O)n(C)c3n2)cc1` [SB-601273]: the potency estimated from few doses with ACVR1B (setting [1]) is 170 nM; with ACVR1 (setting [1]), 218 nM; with CSK (setting [1]), 838 nM; with DDR1, 165 nM; with EPHA1 (setting [1]) it was 2.59 nM; with FLT3 (setting [1]) it was 891 nM. For the same compound, the potency estimated from few doses with LYN (setting [1]) was 111 nM; in the assay with MAPK14, 678 nM; with SIK2 (setting [1]), 55.3 nM; with SRC (CATDS: 2.2831439455092799E-2), 137 nM; in the assay with TGFBR1 (setting [1]), 270 nM; in the assay on TNK1 (setting [1]), 631 nM.

Values taken from article PMC11062922 (Nature Chemical Biology, 2023).
